PubChem BioAssay AID592 (National Center for Advancing Translational Sciences (NCATS), 2007)
Several values for one entry are separate records, joined by “and”; a condition that tells them apart may be missing. Identical values can stand only once. Hit rate of the full screen: of about 59,000 compounds, fewer than 10 were called active. Only a sample is shown. Values without a mark were called inactive. No rule for the calls is given here.

assay: qHTS Assay for Spectroscopic Profiling in A647 Spectral Region; conditions: Compound fluorescence, A647 channel (570/671 nm), Tris buffer; hits give high values
Source text: NIH Molecular Libraries Screening Centers Network [MLSCN] NIH Chemical Genomics Center [NCGC] […] Occasionally, the artifactual effect may originate from the compounds own spectral or other biophysical properties which generally tend to track its assay concentration. Pre-screening/profiling the library with respect to the compounds spectral properties should help one exclude false positives early on. While the most informative fluorescent profiling data set is obtained by performing a full excitation and emission scan of each well by using a monochromator-based plate reader, such an approach is practical only on a very limited scale as scanning each well requires long time. An alternative approach, applied here, is to perform plate reader scans using selected excitation and emission wavelength pairs to generate a multidimensional relational database that correlates compound concentration and the respective relative fluorescence intensity at a given wavelength set. A standard curve of Alexa 647 (A647) present on each plate as six-point concentration series, was used to compute a normalized fluorescence response, termed dye-equivalent concentration, for each compound at each concentration.
NCGC Assay Protocol Summary: Buffer: 100 mM Tris buffer, pH 8.0 Dye standard plate: The wells in columns 1 through 4 of a Kalypsys polypropylene 1536-well compound plate were filled with standard solutions of fluorophore corresponding to the spectral region of interest. Solutions of A647 were placed in the following wells: AC1, AD1: 3 mM, AC2, AD2: 300 uM, AC3, AD3: 30 uM, AC4, AD4: zero (DMSO), AE1, AF1: 3 uM, AE2, AF2: 900 nM, AE3, AF3: 300 nM, AE4, AF4: zero (DMSO). Assay Steps: Six uL of buffer were dispensed to 1536-well Greiner black plates. Compounds and dye standards (23 nL) were transferred via Kalypsys PinTool. The plates were incubated for 15 min at room temperature, and then read on ViewLux (Perkin-Elmer) High-throughput CCD imager using 570 nm and 671 nm excitation and emission filter set. Keywords: NIH Roadmap, MLSCN, MLI, MLSMR, qHTS, NCGC, A647, A-647, Fluorescent Profiling.

SMILES | max dye-equivalent concentration
O=c1c(CCc2ccccc2)nc2cnc(N3CCNCC3)nc2n1Cc1cccs1 | 1 nM
O=C(OCC(=O)N1CCN(C(=O)c2ccco2)CC1)c1ccccc1Cc1ccccc1 | 7.2 nM
CCOc1ccccc1N=C1NC(=O)CS1 | 4.1 nM
CCOC(=O)C1CCN(C(c2cc3cc(C)cc(C)c3[nH]c2=O)c2nnnn2C2CCCCC2)CC1 (configuration not stated) | 1 nM
CCCSC1=C(C#N)C(c2ccccc2C)C(C(=O)OC)C(=O)N1 (configuration not stated) | 58 nM
COCC(C)n1c(SCc2ccc(C(=O)OC)o2)nc2ccccc2c1=O (configuration not stated) | 1.6 nM
COC(=O)c1ccc(C2CC(=O)Nc3cc(OC)c(OC)cc32)cc1 (configuration not stated) | 1 nM
CC(C)c1nc(N2CCOCC2)c(C#N)c2c1COC(C)(C)C2 | 69 nM
CCCC(=O)Nc1c(O)c2ccccc2[nH]c1=O | 1 nM
C=C(C)CSc1nc(N)c2c3c(sc2n1)CCC3 | 1.9 nM
O=C(OC1CCOC1=O)c1ccc(-c2nc3ccccc3s2)s1 (configuration not stated) | 1 nM
CCCS(=O)(=O)C(=C1Nc2ccccc2N1)S(=O)(=O)CCC | 1 nM
CSc1sc(C)cc1C1C(C#N)=C(N)N(c2cccnc2)C2=C1C(=O)CCC2 (configuration not stated) | 18 nM
CCN(CC)C(=O)N1CCN(C(=O)c2ccc(C)cn2)CC1 | 1 nM
CCC(CC)c1nnc(NS(=O)(=O)Cc2ccccc2)s1 | 5 nM
COC(=O)c1c(NC(=O)c2cccs2)sc2c1CCCC2 | 1 nM
CC1CCC(NC(=O)c2ccc(N3CCCC3=O)cc2)CC1 (configuration not stated) | 6 nM
CCCNC(=O)Nc1ccccc1C(=O)Nc1ccc(OC)cc1 | 1.2 nM
COc1ccccc1-n1nnnc1S(=O)(=O)Cc1ccc(Cl)cc1 | 37 nM
CCN1C(=O)/C(=C2/Sc3ccccc3N2CCCS(=O)(=O)O)SC1=S | 1 nM
CCCCC(=O)Nc1ccc(C(=O)NCCCn2ccnc2)cc1 | 2.5 nM
CCOC(=O)CNC(=O)CSc1nnc(COc2ccc(Cl)cc2)n1CC | 39 nM
N#C/C=C1\Sc2ccccc2C(=O)N1CC(=O)N1CCN(S(=O)(=O)c2ccccc2)CC1 | 1 nM
N#CC1=C(N)C(C#N)(C#N)[C@H](c2ccsc2)[C@H]2COCC=C12 | 25 nM
CC(C)C[C@H](NC(=O)[C@@H]1O[C@H]1C(=O)O)C(=O)NCCCCN=C(N)N | 60 nM and 51 nM
Cc1ccc2[nH]c3c(c2c1)CN(C(=O)CN1CCN(c2ccccc2)CC1)CC3 | 12 nM

SMILES | max dye-equivalent concentration
Cc1ccc(C(C(=O)NC2CCCC2)N(Cc2ccco2)C(=O)CCC(=O)Nc2ccccn2)cc1 (configuration not stated) | 23 nM
CC(=O)/C(C)=N\O | 34 nM
COC(=O)c1cc(C(=O)OC)cc(N2C(=O)CC(N3CCN(c4ccccc4)CC3)C2=O)c1 (configuration not stated) | 14 nM
CC(=O)Nc1ccc(S(=O)(=O)Nc2nc3n(n2)C(c2ccccc2)CC(=O)N3)cc1 (configuration not stated) | 16 nM
N#Cc1c(N)sc2c1CCN(C(=O)OCc1ccccc1)C2 | 36 nM
O=S(=O)(c1cccc(S(=O)(=O)N2CCC(n3nnc4ccccc43)CC2)c1)N1CCCCC1 | 23 nM
CC(=O)/C(=N\N=C(N)N)c1ccccc1 | 1 nM
Clc1ccc(Cc2nn3c(-c4ccncc4)nnc3s2)cc1 | 4 nM
CCc1cc(Br)ccc1NC(=O)C1CCCO1 (configuration not stated) | 19 nM
CCCS(=O)(=O)Nc1c(C(=O)O)[nH]c2ccccc12 | 1 nM
CCCCSc1nnc(-c2ccc(C)cc2)o1 | 5.1 nM
CCOC(=O)c1oc2ccccc2c1NC(=O)c1cccs1 | 5.6 nM
CCCS(=O)(=O)N1CCCC(C(=O)N2CCN(c3ccccc3)CC2)C1 (configuration not stated) | 1 nM
COc1ccc(CN2CN(C(C)C)CSC2=S)cc1 | 1 nM
COc1ccc(-c2cc3n(n2)CCc2nc4ccccc4n2-3)cc1 | 1 nM
O=C1c2oc3ccc(Br)cc3c(=O)c2C(c2cccc(F)c2)N1CCO (configuration not stated) | 3.9 nM
Cc1cc(N2CCCCC2)nc2ccc(Cc3ccc4nc(N5CCCCC5)cc(C)c4c3)cc12 | 3.4 nM
O=C(NC1CC2CCCC(C1)N2C(=O)N1CCCCC1)C1CCCCC1 (configuration not stated) | 31 nM
CCCCOc1ccccc1/C=c1/sc2nc(-c3oc4ccccc4c3C)nn2c1=O | 22 nM
COc1ccccc1N1CCN(C(=O)Cn2nnc(-c3cccs3)n2)CC1 | 1 nM
COc1ccccc1CNc1ncnc2ccc(-c3ccc4c(c3)OCO4)cc12 | 31 nM
Cn1c(NC(=O)c2ccco2)c(-c2ccccc2Cl)c(=O)c2ccccc21 | 1 nM
NC(=S)c1ccc(C(N)=S)o1 | 5.7 nM
c1ccc(-c2nnc3n2NC(c2ccc4c(c2)OCO4)S3)cc1 (configuration not stated) | 12 nM
O=C(CCc1ccccc1)Nc1ccc(NC(=O)C2CC2)nc1 | 45 nM
COC(=O)c1ccc(NCC(=O)c2ccccc2)cc1 | 1.7 nM
